Compounds with a hit are over-represented: about 0.79% of the library has one in this group of screens.
AMA1 RON2 block = qHTS for Inhibitors of AMA1-RON; Towards Development of Antimalarial Drug Lead: Primary Screen | Plasmodium falciparum AMA1 (3D7) - RON2 peptide interaction | AlphaScreen AMA1-biotinylated RON2 peptide binding | hit rate 0.2% among 360,000 | Potency, µM (titrated, usually from 58.2 µM), usual class: inhibitors; note: nearly all actives have a fitted effect of over 45% in size
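AMA1 (3D7) with his tag at 25 nM final met compounds first, then biotinylated RON2 peptide at 25 nM; detection used donor plus acceptor beads, 10 µg/mL apiece, read by AlphaScreen after 30 min at room temperature.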
RE007 growth inh = qHTS Assay for Inhibitors of the HIV-1 protein Vpr. S. pombe RE007 Vpr strain, BacTiter-Glo ATP luminescence, 24 h. Potency, µM (series often up to 92.2 µM), actives largely listed as inhibitors. hit rate 0.21% among 360,000; active = well fitted falling curve with a large enough effect; inconclusive = small, poorly fitted or top-dose-only effect; inactive = no such curve, though single readings can be large or run the other way; note: nearly all actives have a fitted effect of over 50% in size
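Fission yeast RE007 carrying one integrated HIV-1 vpr copy, seeded at OD 0.01 in PMG+AL medium with 23 nL pinned compound. Grown 24 h at 30 degrees; viability read by BacTiter-Glo luminescence after 5 min.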
AmpC no deterg = qHTS Inhibitors of AmpC Beta-Lactamase (assay without detergent) | P00811 | AmpC nitrocefin hydrolysis, absorbance 480 nm, 0.0001% Triton | Potency, µM (series often up to 57.1 µM), usual class: inhibitors | hit rate 0.52% among 330,000; note: nearly all actives have a fitted effect of over 20% in size
Target sequence (P00811 whole entry, looked up): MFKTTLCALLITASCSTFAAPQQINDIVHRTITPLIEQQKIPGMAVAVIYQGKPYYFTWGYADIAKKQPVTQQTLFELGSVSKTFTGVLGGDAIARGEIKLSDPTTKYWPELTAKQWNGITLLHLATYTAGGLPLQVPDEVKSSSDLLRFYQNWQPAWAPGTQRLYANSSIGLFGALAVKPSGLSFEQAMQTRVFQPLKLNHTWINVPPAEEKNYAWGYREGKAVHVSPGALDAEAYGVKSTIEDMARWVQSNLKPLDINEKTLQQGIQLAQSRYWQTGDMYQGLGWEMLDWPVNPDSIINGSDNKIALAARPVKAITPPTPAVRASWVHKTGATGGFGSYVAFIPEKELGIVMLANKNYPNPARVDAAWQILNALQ
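20 mM phosphate pH 7.0 + 0.01% (detergent screen) or 0.0001% Triton X-100; 5.3 nM AmpC reagent; cpd preinc 15 min RT; nitrocefin (800 uM stock) to start; A480 q20 s × 4 min; Activity was normalised to no-enzyme and no-compound control wells.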
AmpC detergent = qHTS Inhibitors of AmpC Beta-Lactamase (assay with detergent); P00811; AmpC hydrolysis of nitrocefin, absorbance 480 nm, 0.01% Triton; Potency, µM (titrated, usually from 114 µM), actives largely listed as inhibitors; hit rate 0.041% among 370,000; note: nearly all actives have a fitted effect of over 25% in size
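20 mM phosphate pH 7.0 + 0.01% (detergent screen) or 0.0001% Triton X-100; 5.3 nM AmpC reagent; cpd preinc 15 min RT; nitrocefin (800 uM stock) to start; A480 q20 s × 4 min; Activity was normalised to no-enzyme and no-compound control wells.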
Each line names hits and unclear results; the compound was inactive in the other large screens. Unless noted, calls come from the whole dose curve; as a rule, active = well fitted curve in the direction sought with a large enough effect; inconclusive = small, poorly fitted or top-dose-only effect, or another doubt; inactive = no such curve, though single readings can be large; an effect the other way counts as inactive or inconclusive.

CCCNC(=O)CCSc1nc(-c2ccc3c(c2)OCO3)cc(C(F)(F)F)n1	none (no result: AMA1 RON2 block, RE007 growth inh, AmpC no deterg)
Cc1ccc2c(c1)-c1c(cnn1CC(=O)N1CCN(c3ccccc3F)CC1)CO2	none (no result: AMA1 RON2 block, RE007 growth inh, AmpC no deterg)
CC(=O)Nc1ccc(-c2nnc3n(CC(C)C)c(=O)c4ccccc4n23)cc1	none (no result: AMA1 RON2 block, RE007 growth inh, AmpC no deterg)
CC(C)(C=O)C1=CC(=O)c2ccccc2C1=O	RE007 growth inh 8.91µM, AmpC detergent inconclusive
N#CC(=C1C=C(Br)C(=NO)C=C1Cl)c1ccc(Cl)cc1	AMA1 RON2 block 20µM (no result: AmpC no deterg, AmpC detergent)
CC1CCN(S(=O)(=O)c2ccc(NC(=O)c3cccs3)cc2)CC1	AmpC no deterg 28.2µM, AmpC detergent inconclusive
CN1CCN(S(=O)(=O)c2ccc(NC(=O)c3cccs3)cc2)CC1	none (no result: AmpC no deterg)
CCNC(=S)N/N=C/c1sccc1C	none (no result: AMA1 RON2 block, RE007 growth inh)
COC(=O)c1ccc(Cn2c(SCc3ccc(F)cc3)nc3ccncc32)cc1	none (no result: AMA1 RON2 block, RE007 growth inh, AmpC no deterg)
Cc1cc(C)c(S(=O)(=O)c2ccccc2C)c(SCC(C)C)n1	AmpC no deterg 0.251µM
CC1=C(C(=O)OC2CCCC2)C(c2c(F)cccc2Cl)CC(=O)N1 (configuration not stated)	none (no result: AMA1 RON2 block, RE007 growth inh, AmpC no deterg)
Cc1cn2c(-c3ccc(Cl)cc3)nnc2s1	AmpC no deterg 20µM
O=c1cc2oc3cc(O)c(O)cc3c(-c3ccccc3[N+](=O)[O-])c-2cc1O	AMA1 RON2 block 0.708µM, AmpC no deterg 1.12µM
COc1ccc(-c2cc(C(F)(F)F)nc(SCCC(=O)Nc3ccc(OC)c(OC)c3)n2)cc1	none (no result: AMA1 RON2 block, RE007 growth inh, AmpC no deterg)
CCC(=O)N1CCc2cc(Br)cc(S(=O)(=O)N3CCCC(C(=O)N(C)c4ccc(Br)cc4)C3)c21 (configuration not stated)	none (no result: AMA1 RON2 block, RE007 growth inh, AmpC no deterg)
N#CC(C#N)=C/C=C(\Nc1ccc(Cl)cc1)c1ccc(Cl)cc1	none
O=S(=O)(Nc1ccc(Br)cn1)c1ccc2ccccc2c1	AmpC no deterg 7.08µM
Cc1ccc(NS(=O)(=O)c2c(C)nc3sccn3c2=O)c(Cl)c1	none (no result: AMA1 RON2 block, RE007 growth inh, AmpC no deterg)
O=C(O)c1ccc(Nc2nc3c(s2)CCCC3)cc1	none
O=[N+]([O-])c1cc(C(F)(F)F)ccc1NC1CCN(Cc2ccccc2)CC1	AMA1 RON2 block 12.6µM
Cc1cccc(C(=O)N(Cc2ccco2)Cc2ccccc2F)c1	none (no result: AMA1 RON2 block, RE007 growth inh, AmpC no deterg)
Cc1ccsc1/C=N/NC(=S)NCCc1ccccc1	AmpC no deterg 17.8µM
Cn1c2cc(B(O)O)sc2c2cnn(Cc3c(F)cccc3F)c(=O)c21	AmpC no deterg 5.62µM, AmpC detergent 2.51µM (no result: AMA1 RON2 block, RE007 growth inh)
CCCc1cc(C(=O)NCCc2ccccc2)no1	AmpC no deterg 11.2µM
CCc1cc(C(=O)NCc2ccccc2)no1	none (no result: AMA1 RON2 block, RE007 growth inh, AmpC no deterg)
Clc1ccc(CSc2cc3c(nn2)-c2ccccc2CC3)cc1Cl	AmpC no deterg 0.316µM
CCOC(=O)CC(NC(=O)N1CCC(CN2CCC(C)CC2)CC1)c1ccccc1 (configuration not stated)	none (no result: AMA1 RON2 block, RE007 growth inh, AmpC no deterg)
O=C(CCSCc1cccc(Cl)c1)NCc1ccc(F)cc1Cl	none (no result: AMA1 RON2 block, RE007 growth inh, AmpC no deterg)
CCC1CCCCN1C(=O)c1nn(-c2ccc(C)cc2)c(=O)c2c1c1ccccc1n2C (configuration not stated)	none (no result: AMA1 RON2 block, RE007 growth inh, AmpC no deterg)
COc1cc(CNc2ccccc2Oc2cc(=O)n(C)c(=O)n2C)cc(OC)c1OC	none
CC1CC(C)CN(C(=O)c2ccc3c(c2NCCO)C(=O)c2ccccc2C3=O)C1 (configuration not stated)	AMA1 RON2 block 22.4µM
O=C(CSc1nc2ccccc2nc1Cc1ccc(Cl)cc1)N1CCN(c2ccccc2F)CC1	none (no result: AMA1 RON2 block, RE007 growth inh, AmpC no deterg)
Cn1c2cc(B(O)O)sc2c2cnn(Cc3c(F)cccc3Cl)c(=O)c21	AmpC no deterg 5.01µM, AmpC detergent 2.51µM (no result: AMA1 RON2 block, RE007 growth inh)
Cc1cccc(Nc2nc3c(s2)CCCC3)c1	RE007 growth inh 25.1µM
Cn1c(Oc2ccccc2NCc2cc(Br)ccc2O)cc(=O)n(C)c1=O	AmpC no deterg 22.4µM, AmpC detergent inconclusive
O=[N+]([O-])c1cc(C(F)(F)F)ccc1NC1CCN(Cc2ccccc2)C1 (configuration not stated)	none
Clc1ccc(-c2nn3c(-c4ccccc4)nnc3s2)cc1	none
CC1CCN(S(=O)(=O)c2ccc(NC(=O)CSc3nnnn3C)cc2)CC1	AmpC no deterg 0.159µM
Cn1c2cc(B(O)O)sc2c2cnn(Cc3ccc(F)cc3F)c(=O)c21	AmpC no deterg 3.55µM, AmpC detergent 3.55µM (no result: AMA1 RON2 block, RE007 growth inh)
CCc1ccccc1-n1c(SCC(=O)NC)nnc1-c1ccco1	AmpC detergent inconclusive
